Records with an inconclusive call do not appear. Active and inactive are the calls of the source. Calls come from the whole dose curve; as a rule, active = well fitted cell-killing curve with a large enough effect; inconclusive = small, poorly fitted or top-dose-only effect, or effect the other way; inactive = no such curve, though single readings can be large or run the other way.
Potency is the fitted concentration of half-maximal effect.

This test can be described thus: Quantitative High-Throughput drug screen in 47 multiple myeloma cell lines against the NCATS MIPE library collection: XG1_PLB cell viability assay (AID 1919866). Note: nearly all actives have a fitted effect of over 35% in size. To be noted: CellTiter-Glo ATP, 48 h; series mostly up to 45.8 µM. The source says:
PI: Beverly A. Mock Ph.D.
Laboratory of Cancer Biology and Genetics,
Center for Cancer Research, National Cancer Institute,
National Institute of Health, Bethesda, Maryland
Drug resistance and disease progression are common in multiple myeloma (MM) patients, underscoring the need for new therapeutic combinations. […] We hypothesized that effective combinations would reduce MYC expression and enhance p16 activity. […] These preclinical data identify potentially useful drug combinations for evaluation in drug-resistant MM and reveal potential mechanisms of combined drug sensitivity.
Described herein is the primary MIPE qHTS used to cherrypick compounds. Validated compounds were then further tested for potential synergistic activiy.
[1] Peat TJ, Gaikwad SM, Dubois W, Gyabaah-Kessie N, Zhang S, Gorjifard S, Phyo Z, Andres M, Hughitt VK, Simpson RM, Miller MA, Girvin AT, Taylor A, Williams D, D'Antonio N, Zhang Y, Rajagopalan A, Flietner E, Wilson K, Zhang X, Shinn P, Klumpp-Thomas C, McKnight C, Itkin Z, Chen L, Kazandijian D, Zhang J, Michalowski AM, Simmons JK, Keats J, Thomas CJ, Mock BA. Drug combinations identified by high-throughput screening promote cell cycle transition and upregulate Smad pathways in myeloma. Cancer Lett. 2023 Aug 1;568:216284. doi: 10.1016/j.canlet.2023.216284. Epub 2023 Jun 24. PMID: 37356470; PMCID: PMC10408729.
SEQUENCE No. (e.g., 1, 2, 3, etc.); […] (e.g., Cells, Incubation, Reagent, etc.); VALUE and DESCRIPTION.
1; Cells; 5 uL; white, solid bottom 1536-well Greiner assay plate.
2; Compounds; 23 nL; Kalypsis pin tool (Wako USA) equipped with a 1536-well pin head to transfer to the assay plates.
3; Incubation; 48 hours; 37C incubation.
4; Reagent;5uL; CellTiter Glo (Promega).
5; Detector; 425V; Luminescence; Viewlux PerkinElmer.
NOTES (numbers refer to Sequence numbers above)
1. The cell-based screening methods employed in this study were like those previously published. Briefly, the corresponding myeloma cell lines were screened in 1,536-well plates with 500 cells, 5-uL per well for inhibition of cell viability (assessed by measuring ATP levels with CellTiterGlo).
2. NCATS MIPE 4.0 library of approved and investigational drugs were added using the Kalypsis pin tool. Wells treated with DMSO only for 100% viability and media only for 0% viability were used as controls.
3. The assay plates were covered and incubated for 48 hours in a 37C, 5% CO2 incubator with controlled humidity.
4. After 48 hours, CellTilter-GloTM luminescent substrate mix (Promega) reagent was added to the assay plate and plates we incubated for 5 min at room temperature.
5. Signal was measured as median relative luminescence units on a ViewLux (PerkinElmer) multiplate reader.
[1] Heske CM, Davis MI, Baumgart JT, Wilson K, Gormally MV, Chen L, Zhang X, Ceribelli M, Duveau DY, Guha R, Ferrer M, Arnaldez FI, Ji J, Tran HL, Zhang Y, Mendoza A, Helman LJ, Thomas CJ. Matrix Screen Identifies Synergistic Combination of PARP Inhibitors and Nicotinamide Phosphoribosyltransferase (NAMPT) Inhibitors in Ewing Sarcoma. Clin Cancer Res. 2017 Dec 1;23(23):7301-7311. doi: 10.1158/1078-0432.CCR-17-1121. Epub 2017 Sep 12. PMID: 28899971; PMCID: PMC6636827.
In general terms: ATP-based viability assays read luminescence as a measure of living cells.
Consider `COC1=C[C@@H]2[C@@H]3Cc4ccc(OC)c(O)c4[C@]2(CCN3C)CC1=O`, for which the Potency is 1320 nM (active).
With `CCc1c(C(=O)C(N)=O)c2c(OCC(=O)O)cccc2n1Cc1ccccc1`, the Potency entry is “inactive”.
As for `COc1ccc(C(=O)c2c(C)n(CCN3CCOCC3)c3cc(I)ccc23)cc1`, the Potency was 7430 nM (active).
For the molecule `CO[C@H]1CCC(O[C@H]2C[C@H]([C@]3(C)CC[C@]4(C[C@H](O)[C@@H](C)[C@@H]([C@@H](C)C=C(C)C(=O)[C@H](C)C[C@H](C)C(=O)O)O4)O3)O[C@]3(O[C@@H]([C@H]4O[C@@](O)(CO)[C@H](C)C[C@H]4C)C[C@H]3C)[C@H]2C)O[C@H]1C` (stereo not given in full), the Potency is 1180 nM (active).
Consider `CN(C)NC(=O)CCC(=O)O`, for which the Potency was 26400 nM (active).
Then `CC(=O)OCC1=C(C(=O)O)N2C(=O)[C@@H](N)[C@@H]2SC1`, with “inactive”; and `C[C@]12COC(=O)C[C@@H]1CC[C@@H]1[C@H]2CC[C@@]2(C)[C@H]1CC[C@]2(C)O`, with “inactive”.
`C=CCON=C(C[C@H]1O[C@@H]2O[C@]3(C)CC[C@@H]4[C@H](C)CC[C@@H]([C@H]1C)[C@@]24OO3)[C@H]1O[C@@H]2O[C@]3(C)CC[C@H]4[C@H](C)CC[C@@H]([C@@H]1C)[C@@]24OO3`: the Potency was 418 nM (active).
The result for `O=[N+]([O-])c1ncc[nH]1` reads “inactive”; that for `O=S(=O)(CC1CS1)c1ccc(Oc2ccccc2)cc1` (stereo not given), 14800 nM (active).
The result for `CCOP(=O)(OCC)C(C)NC(=O)N(CCCl)N=O` (stereo not given) reads “inactive”; that for `CC[C@@]1(O)C(=O)OCc2c1cc1n(c2=O)Cc2cc3ccccc3nc2-1`, 33.2 nM (active).
Then `C[C@]12CCC(=O)C(O)=C1CC[C@@H]1[C@H]3CCC(=O)[C@@]3(C)CC[C@@H]12`, with “inactive”; and `O=C(O)CNC(=O)c1c(O)c2ccccc2n(Cc2ccccc2)c1=O`, with “inactive”; and `C[C@]12CC[C@H](O)CC1=CC[C@H]1[C@H]3CCC(=O)[C@@]3(C)CC[C@@H]12`, with 7430 nM (active).
In the case of `O=C(Oc1ccc([N+](=O)[O-])cc1)N1CCN(Cc2cccc(Oc3ccccc3)c2)CC1`, the Potency is 20900 nM (active).
On to `CN1CCN(c2ccc([N+](=O)[O-])c3no[n+]([O-])c23)CC1`, for which the Potency was 20900 nM (active).
The result for `CCC(=O)OC1CCC2C3CCC4=CC(=O)CC[C@@]4(C)C3CC[C@]12C` (stereo not given in full) reads “inactive”; that for `COC(=O)[C@@H](N)CCCN=C(N)N[N+](=O)[O-]`, “inactive”.
The result for `O=C(Nc1ccncc1)C(=O)c1cn(Cc2ccc(Cl)cc2)c2ccccc12` reads 6.6 nM (active).
Turning to `CCOC(=O)Nc1ccc(NCc2ccc(F)cc2)cc1N`, the Potency was 13200 nM (active).
With `Cc1ccccc1-n1c(Cn2ncc3c(N)ncnc32)nc2cccc(C)c2c1=O`, the Potency was 296 nM (active).
Then `Cc1[nH]nc2ccc(-c3cncc(OC[C@@H](N)Cc4c[nH]c5ccccc45)c3)cc12`, with 235 nM (active); and `CC1=NN=C(c2ccc(N)cc2)c2cc3c(cc2C1)OCO3`, with “inactive”.
For the molecule `CCCCCC[C@H]1C(=O)O[C@H](C)[C@H](NC(=O)c2cccc(NC=O)c2O)C(=O)O[C@@H](C)[C@@H]1OC(=O)CC(C)C`, the Potency was 23.5 nM (active).
The result for `C[C@]12Cc3cn[nH]c3C[C@@H]1CC[C@@H]1[C@H]2CC[C@@]2(C)[C@H]1CC[C@]2(C)O` reads “inactive”; that for `COc1cc2cc(c1Cl)N(C)C(=O)C[C@H](OC(=O)C(C)C)[C@]1(C)O[C@H]1[C@H](C)[C@@H]1C[C@@](O)(NC(=O)O1)[C@H](OC)C=CC=C(C)C2`, “inactive”; that for `Cc1ccccc1-n1c(Cn2cnc3c(N)ncnc32)nc2cccc(C)c2c1=O`, 209 nM (active).
The result for `C[C@@H]1[C@H](O)[C@@H](C)C=CC=CCCC=CC=CC=CC=C[C@H](O[C@H]2O[C@@H](C)[C@H](O)[C@@H](N)[C@@H]2O)CC2O[C@](O)(C[C@@H](O)[C@H](O)CC[C@@H](O)C[C@@H](O)C[C@@H](O)CC(=O)O[C@H]1C)C[C@H](O)[C@H]2C(=O)O` reads “inactive”; that for `CC(C)(O)C=CC(=O)[C@](C)(O)[C@H]1[C@H](O)C[C@]2(C)[C@@H]3CC=C4[C@@H](C=C(O)C(=O)C4(C)C)[C@]3(C)C(=O)C[C@@]12C`, 41.8 nM (active); that for `CC[C@@H]1[C@@H](C)O[C@@](O)([C@@H](C)[C@H](O)[C@H](C)[C@H]2OC(=O)C=CC=C[C@@H](C)[C@@H]([C@@H](C)[C@@H](O)[C@H](C)[C@@]3(O)C[C@H](O[C@H]4C[C@H](O)[C@H](O)[C@H](C)O4)[C@H](CC)[C@@H](C)O3)OC(=O)C=CC=C[C@@H]2C)C[C@H]1O[C@H]1C[C@H](O)[C@H](O)[C@H](C)O1`, 469 nM (active).
The result for `CC(N[C@H]1C[C@H]1c1ccccc1)c1ccc2c(c1)OCCO2` (stereo not given in full) reads “inactive”; that for `O=c1[nH]c2ccccc2n1C1CCN(Cc2ccc(-c3[nH]c4cc5ncnc5cc4nc3-c3ccccc3)cc2)CC1`, 7430 nM (active); that for `CCN1C[C@]2(OC(=O)c3ccccc3NC(C)=O)CC[C@H](OC)[C@@]34[C@H]5CC6[C@@H](OC)C[C@](O)(C(C[C@@H]23)[C@@H]14)[C@@]5(O)[C@@H]6OC`, “inactive”.
Take `C[C@@H]1CC[C@@]2(OC1)O[C@H]1C[C@H]3[C@@H]4CC=C5C[C@@H](O[C@@H]6O[C@H](CO)[C@@H](O[C@@H]7O[C@@H](C)[C@H](O)[C@@H](O)[C@@H]7O)[C@H](O)[C@@H]6O[C@@H]6O[C@@H](C)[C@H](O)[C@@H](O)[C@@H]6O)CC[C@]5(C)[C@@H]4CC[C@]3(C)[C@@H]1[C@H]2C`: the Potency is 2640 nM (active).
For the molecule `COc1cccc2c1[C@]13CCN(CC4CC4)[C@H](C2)[C@]1(OC)CCC(=O)C3`, the Potency entry is “inactive”.
On to `CN(C)[C@@H]1C(=O)C(C(N)=O)=C(O)[C@@]2(O)C(=O)C3=C(O)c4c(O)cccc4[C@@](C)(O)[C@H]3[C@H](O)[C@@H]12`, for which the Potency was 16600 nM (active).
In the case of `O=C1C=CC[C@@H]2[C@H]3CCCN4CCC[C@@H](CN12)[C@@H]34`, the Potency result is “inactive”.
As to `CCNC(=O)CC1N=C(c2ccc(Cl)cc2)c2cc(OC)ccc2-n2c(C)nnc21` (stereo not given), the Potency was 5900 nM (active).
Take `C1=C2CCCN[C@H]2[C@@H]2C[C@H]1[C@@H]1CCCCN1C2`: the Potency entry was “inactive”.
